In PubChem BioAssay AID1159580 (chemical genetic matrix, 2015):
Several values for one entry are separate records, joined by “and”; a condition that tells them apart may be missing. Identical values can stand only once. Hit rate of the full screen: of about 5,500 compounds, about 2,000 (36%) were called active. Roughly 18% stayed inconclusive and do not appear here. Cut-off read from the data, not from the text of the source: active = normalized growth mostly below about 0.91 (no sharp cut-off); inconclusive = no clear call, values can overlap the other calls; inactive = mostly above about 0.92. This is one part of the list.

Experiment: chemical genetic growth profiling, strain panel (AID 1159580);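 note: tested at 20 µM; growth read once vehicle control cultures reached saturation at 30 °C; 1 = growth at the plate median or of vehicle wells; lower values mean less growth of the strain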
Conditions: S. cerevisiae deletion strains, growth OD

Measured: normalized growth

CC(CN(C)C)CN1c2ccccc2CCc2ccccc21 (stereo not given)
inactive: locus YAL013W, strain DEP1, stronger effect = lower value 1 | locus YAL026C, strain drs2, stronger effect = lower value 0.982 | locus YAL030W, strain snc1, stronger effect = lower value 0.977 | locus YAL040C, strain CLN3, stronger effect = lower value 1.03 | locus YBL061C, strain skt5, stronger effect = lower value 0.984 | locus YBR009C, strain hhf1, stronger effect = lower value 0.972 | locus YBR021W, strain FUR4, stronger effect = lower value 1.01 | locus YBR023C, strain chs3, stronger effect = lower value 0.975 | locus YBR171W, strain sec66, stronger effect = lower value 0.963 | locus YBR229C, strain ROT2, stronger effect = lower value 1.01 | locus YBR231C, strain swc5, stronger effect = lower value 0.976 | locus YBR279W, strain paf1, stronger effect = lower value 0.988 | locus YCL011C, strain gbp2, stronger effect = lower value 0.973 | locus YCL016C, strain dcc1, stronger effect = lower value 0.974 | locus YCL029C, strain bik1, stronger effect = lower value 1.02 | locus YCL061C, strain MRC1 (second series), stronger effect = lower value 1.01 | locus YCL061C, strain MRC1, stronger effect = lower value 0.986 | locus YCL069W, strain vba3, stronger effect = lower value 0.969 | locus YCR088W, strain abp1, stronger effect = lower value 0.977 | locus YDL005C, strain med2, stronger effect = lower value 0.973 | locus YDL035C, strain GPR1, stronger effect = lower value 1.01 | locus YDL040C, strain nat1, stronger effect = lower value 0.976 | locus YDL074C, strain BRE1, stronger effect = lower value 1.02 | locus YDL101C, strain DUN1, stronger effect = lower value 1 | locus YDL134C, strain PPH21, stronger effect = lower value 1.01 | locus YDL185W, strain tfp1, stronger effect = lower value 1.02 | locus YDL192W, strain arf1, stronger effect = lower value 1.01 | locus YDR001C, strain nth1, stronger effect = lower value 0.977 | locus YDR069C, strain doa4, stronger effect = lower value 0.921 | locus YDR101C, strain arx1, stronger effect = lower value 1.02 | locus YDR150W, strain NUM1, stronger effect = lower value 1.02 and 1.01 | locus YDR159W, strain sac3, stronger effect = lower value 0.977 | locus YDR162C, strain NBP2, stronger effect = lower value 1.01 | locus YDR195W, strain ref2 0.999 | locus YDR297W, strain sur2, stronger effect = lower value 0.975 | locus YDR318W, strain mcm21, stronger effect = lower value 1.02 | locus YDR334W, strain swr1, stronger effect = lower value 0.946 | locus YDR335W, strain msn5, stronger effect = lower value 0.975 | locus YDR363W, strain ESC2, stronger effect = lower value 0.993 | locus YDR388W, stronger effect = lower value 1.02 | locus YDR392W, strain spt3, stronger effect = lower value 0.96 | locus YDR502C, strain sam2, stronger effect = lower value 1.03 | locus YEL003W, strain gim4, stronger effect = lower value 0.965 | locus YEL037C, strain rad23, stronger effect = lower value 0.954 | locus YEL061C, strain CIN8 (second series), stronger effect = lower value 0.96 | locus YEL061C, strain CIN8, stronger effect = lower value 1.01 | locus YER002W, strain NOP16, stronger effect = lower value 1.01 | locus YER015W, strain faa2, stronger effect = lower value 0.961 | locus YER016W, strain bim1, stronger effect = lower value 0.975 | locus YER110C, stronger effect = lower value 1.02 | locus YER111C, strain swi4, stronger effect = lower value 0.974 | locus YER155C, strain BEM2 (second series), stronger effect = lower value 0.948 | locus YER155C, strain BEM2, stronger effect = lower value 1 | locus YER167W, strain BCK2, stronger effect = lower value 1.01 | locus YFR010W, strain ubp6, stronger effect = lower value 0.954 | locus YGL078C, strain dbp3, stronger effect = lower value 1.01 | locus YGL086W, strain mad1, stronger effect = lower value 1.01 | locus YGL167C, strain pmr1, stronger effect = lower value 0.98 | locus YGL173C, strain kem1, stronger effect = lower value 0.972 | locus YGL227W, strain vid30, stronger effect = lower value 0.978 | locus YGL240W, strain doc1, stronger effect = lower value 0.969 | locus YGL248W, strain PDE1, stronger effect = lower value 0.996 | locus YGL253W, strain hxk2, stronger effect = lower value 0.977 | locus YGR078C, strain PAC10, stronger effect = lower value 1.01 | locus YGR135W, strain pre9, stronger effect = lower value 1.02 | locus YGR229C, strain SMI1, stronger effect = lower value 0.978 | locus YGR252W, strain gcn5, stronger effect = lower value 0.97 | locus YHR027C, strain rpn1, stronger effect = lower value 0.966 | locus YHR030C, strain SLT2, stronger effect = lower value 1.02 and 0.988 | locus YHR079C, strain IRE1 (second series), stronger effect = lower value 1.01 | locus YHR079C, strain IRE1, stronger effect = lower value 0.981 | locus YHR094C, strain hxt1, stronger effect = lower value 1.01 | locus YHR129C, strain ARP1, stronger effect = lower value 1.01 | locus YHR142W, strain chs7, stronger effect = lower value 0.971 | locus YHR200W, strain rpn10, stronger effect = lower value 1.03 | locus YIL066C, strain RNR3, stronger effect = lower value 1 | locus YIL073C, strain SPO22, stronger effect = lower value 1.07 | locus YIL125W, strain kgd1, stronger effect = lower value 1.01 | locus YIR030C, strain dcg1, stronger effect = lower value 1.01 | locus YJL092W, strain hpr5, stronger effect = lower value 0.936 | locus YJL095W, strain BCK1 (second series), stronger effect = lower value 0.984 | locus YJL095W, strain BCK1, stronger effect = lower value 0.984 and 0.986 | locus YJL115W, strain asf1, stronger effect = lower value 0.957 | locus YJL129C, strain trk1, stronger effect = lower value 0.973 | locus YJL134W, strain LCB3, stronger effect = lower value 1 | locus YJL154C, strain vps35, stronger effect = lower value 0.978 | locus YJL164C, strain tpk1, stronger effect = lower value 0.973 | locus YJL166W, strain qcr8, stronger effect = lower value 0.963 | locus YJL168C, strain set2, stronger effect = lower value 1.02 | locus YJL187C, strain SWE1 (second series), stronger effect = lower value 0.988 | locus YJL187C, strain SWE1, stronger effect = lower value 0.965 | locus YJR043C, strain POL32, stronger effect = lower value 1
active: locus YAL021C, strain ccr4, stronger effect = lower value 0.893 | locus YDR137W, strain rgp1, stronger effect = lower value 1.2 [resistant] | locus YHR013C, strain ard1, stronger effect = lower value 0.833
